Consider 29 molecules from the supplement of paper PMC13380429.

SMILES strings stand for the structures. Where a name gives a salt, the structure may show the parent alone.

In the experiment the test system is Vero E6 infected with SARS-CoV-2. Briefly: SARS-CoV-2 infection rate relative to infected DMSO; higher = more infection, active = 60 or less. To be noted: 24 h.
For the molecule `COc1cccc(N2CCN(C3=Nc4c(F)cccc4[C@H](CC(=O)O)N3c3cc(C(F)(F)F)ccc3OC)CC2)c1` [letermovir] (10 µM), the SARS-CoV-2 infection rate was 109% (inactive).
The result for `CCc1ccc(/C=C2/SC(=S)NC2=O)cc1` (10 µM) reads 92.5% (inactive); that for `CC[C@H](c1ccc(O)cc1)[C@@H](CC)c1ccc(O)cc1` [hexestrol] (10 µM), 102% (inactive); that for `Cc1nc(C)c(Cl)c(O)c1Cl` [clopidol] (10 µM), 108% (inactive).
Regarding `COc1cnc(NS(=O)(=O)c2ccc(N)cc2)nc1` [sulfameter] (10 µM), the SARS-CoV-2 infection rate is 111% (inactive).
The result for `CC(C)(C)Cn1c(N)nc2ccc(-c3[nH]c(C(C)(C)C)nc3-c3ccc(F)cc3)nc21` (10 µM) reads 111% (inactive).
Regarding `Cc1nc2ccccn2c(=O)c1CCN1CCC(C(=O)c2ccc(F)cc2)CC1` [pirenperone] (10 µM), the SARS-CoV-2 infection rate was 108% (inactive).
The result for `CO[C@H]1[C@H](O)[C@@H](O)[C@@H](O)[C@H](O)[C@@H]1O` [pinitol] (10 µM) reads 114% (inactive).
Then `CO/N=C(\C(=O)N[C@@H]1C(=O)N2C(C(=O)O)=C(CSc3nc(C)c(CC(=O)O)s3)CS[C@H]12)c1csc(N)n1` [cefodizime] (10 µM), with 101% (inactive); and `C[C@H]1CO[C@@H]2Cn3cc(C(=O)NCc4ccc(F)cc4F)c(=O)c(O)c3C(=O)N12` (10 µM), with 108% (inactive).
For the molecule `CC1(C)N=C(N)N=C(N)N1OCCCOc1cc(Cl)c(Cl)cc1Cl` (10 µM), the SARS-CoV-2 infection rate was 89.5% (inactive).
On to `Cc1ccccc1/N=N/c1ccc(NC(=O)c2ccnn2C)c(C)c1` (10 µM), for which the SARS-CoV-2 infection rate is 109% (inactive).
As to `CN1CCN(CCCN2c3ccccc3Sc3ccc(S(=O)(=O)N(C)C)cc32)CC1` [thioproperazine] (10 µM), the SARS-CoV-2 infection rate is 102% (inactive).
Take `COC1=C2C[C@@H](C)C[C@H](OC)[C@H](O)[C@@H](C)/C=C(\C)[C@H](OC(N)=O)[C@@H](OC)/C=C\C=C(/C)C(=O)NC(=CC1=O)C2=O` [geldanamycin] (0.833333 µM): the SARS-CoV-2 infection rate was 98.5% (inactive).
Take `Cc1cccc(-c2nn3c(c2-c2ccnc4ccc(C(N)=O)cc24)CCC3)n1` (10 µM): the SARS-CoV-2 infection rate is 100% (inactive).
In the case of `CCCC(CCC)C(=O)NCC(N)=O` [valrocemide] (10 µM), the SARS-CoV-2 infection rate is 108% (inactive).
Take `CCn1cc(C(=O)O)c(=O)c2cnc(N3CCCC3)nc21` [piromidic-acid] (10 µM): the SARS-CoV-2 infection rate was 99.5% (inactive).
Turning to `CN[C@@H]1[C@H](O[C@H]2[C@H](O[C@H]3[C@H](O)[C@@H](O)[C@H](N=C(N)N)[C@@H](O)[C@@H]3N=C(N)N)O[C@@H](C)[C@]2(O)C=O)O[C@@H](CO)[C@H](O)[C@H]1O` [STREPTOMYCIN SULFATE [5mM; 10% aq DMSO + 5mM ethanolamine]] (10 µM), the SARS-CoV-2 infection rate was 104% (inactive).
Then `CCS(=O)(=O)N1CCC[C@@H]2CN3CCc4cc(OC)ccc4[C@@H]3C[C@@H]21` (10 µM), with 102% (inactive).
For the molecule `CCNC(=O)CCC/C=C\C[C@@H]1[C@@H](/C=C/[C@@H](O)CCc2ccccc2)[C@H](O)C[C@@H]1O` [bimatoprost] (10 µM), the SARS-CoV-2 infection rate is 103% (inactive).
Then `C1CCC(/N=C(\NC23CC4CC(CC(C4)C2)C3)N2CCOCC2)CC1` (10 µM), with 110% (inactive); and `CN(C)CC/C=C1/c2ccccc2Sc2ccc(Cl)cc21` [chlorprothixene] (10 µM), with 68.5% (inactive).
For `Cn1nc(C(C)(C)C)cc1C(=O)N[C@@H](Cc1cccc(Cl)c1)C(=O)NCC#N` [cathepsin-inhibitor-1] (10 µM), the SARS-CoV-2 infection rate is 97.5% (inactive).
Then `O=C(/C=C/c1ccccc1)NCCO` [brolitene] (10 µM), with 93.5% (inactive).
In the case of `CCOC(=O)[C@H](Cc1ccccc1)NC(=O)c1cc(Cl)c(OCCN2CCN(C)CC2)c(Cl)c1O` (10 µM), the SARS-CoV-2 infection rate is 76.5% (inactive).
`CC(=O)Nc1ccc(OC(C)=O)cc1` [diacetamate] (10 µM): the SARS-CoV-2 infection rate was 99.5% (inactive).
`Cc1ccccc1C(=O)Nc1ccc(C(=O)N2CCCC(N(C)C)c3ccccc32)cc1` (centres undefined) [mozavaptan] (0.833333 µM): the SARS-CoV-2 infection rate was 117% (inactive).
Then `CC(C)c1ccccc1S(=O)(=O)c1cc(N)c2ncccc2c1[N+](=O)[O-]` (10 µM), with 95.5% (inactive).
In the case of `O=C(NC(=O)c1c(F)cccc1Cl)NC1c2ccccc2-c2ccccc21` (10 µM), the SARS-CoV-2 infection rate was 102% (inactive).
